PubChem BioAssay
Unmarked numbers belong to inactive results. The rule behind the calls is not given here.

Tested on: Botulinum neurotoxin type F light chain protease (Clostridium botulinum)
Test: Botulinum neurotoxin type F light chain protease inhibition, multiplex microsphere flow cytometry, validation set (AID 588459)
Conditions: multiplex microsphere protease substrate cleavage assay, at 10 µM, active compounds read high

| Compound | inhibition |
| --- | --- |
| COc1ccc(CNC(=O)c2c(O)c3cccc4c3n(c2=O)CCC4)cc1 | 4.9% |
| Cc1ccc(-c2nn(-c3cccc(F)c3)cc2CN2CCN(c3ccccn3)CC2)o1 | -0.1% |
| COc1ccc2[nH]cc(C(=O)CCl)c2c1 | -3.7% |
| NC(N)=N/N=C/c1c(Cl)cccc1Cl | -0.2% |
| Cc1nc2ccccn2c(=O)c1CCN1CCC(C(=O)c2ccc(F)cc2)CC1 | 1.5% |
| O=C1NC2(Nc3ccccc31)C(=O)Nc1ccc(Br)cc12 (stereo not given) | -0.5% |
| Cc1ccccc1NC(=O)NCCc1c[nH]c2ccccc12 | -1.9% |
| CC1(C)CC(NCc2ccccc2)CCO1 (stereo not given) | 9.4% |
| CCc1cc2c(=O)c(-c3ccc(F)cc3)c(C)oc2cc1OCC(=O)O | 3.9% |
| CCN1C(=O)C(CC(=O)Nc2ccc(F)cc2)N(Cc2ccc3c(c2)OCO3)C1=S (stereo not given) | -1.3% |
| NNC(=O)c1ccncc1 | 1.1% |
| CC(C)[N+]1(C)[C@@H]2CC[C@H]1CC(OC(=O)C(CO)c1ccccc1)C2 (stereo not given in full) | -2.9% |
| O=C(O)c1cc2cc(F)ccc2[nH]1 | 5% |
| Oc1ccc(COCc2ccccc2)c2cccnc12 | -2% |
| CCOc1ccc2ccccc2c1CNc1nnnn1C | -0.1% |
| O=c1cc(-c2ccc3c(c2)OCCO3)oc2ccc(Cl)cc12 | 0.8% |
| CC(C)OC(=O)c1ccc(NC(=O)c2cncc(Br)c2)cc1 | -2.9% |
| CC1(C)CC(C(CC(=O)O)c2ccccc2)CCO1 (stereo not given) | 0.4% |
| CCCC(CCC)C(=O)OC1C[C@H]2CC[C@@H](C1)[N+]2(C)C (stereo not given in full) | -1.1% |
| Cc1ccc(OCCCCn2ccnc2C)c(C)c1 | -5.4% |

| Compound | inhibition |
| --- | --- |
| Cc1ccc2c(c1)c1c3n2CCCNC3CCC1 (stereo not given) | 9.2% |
| Cc1nc(-c2coc3c(CN(C)C)c(O)ccc3c2=O)cs1 | -2.2% |
| COc1ccc(CN2CCCC(C(=O)c3ccc(Cl)cc3)C2)cc1Cn1cccn1 (stereo not given) | 1.9% |
| COc1ccc(C(=O)NCc2cccnc2)cc1 | -1.8% |
| CNC[C@H](O)c1ccc(O)c(O)c1 | -2.9% |
| CCN(CC)CCCNC(=O)C1c2ccccc2Oc2ccccc21 | 4.2% |
| Cc1ccc(C(=O)NCCNC(=O)c2ccccc2)cc1 | 1.3% |
| CCOC(=O)c1cccc(C(=O)OCC)n1 | 3.1% |
| CC[N+]1(C)CC2CCC(C)(C1)C2(C)C (stereo not given) | 1.1% |
| CCCCC/C=C\C[C@H](O)/C=C/c1cccc(C[C@H](O)CCCCO)n1 | 2.3% |
| CCNC(=S)Nc1ccc(OC(F)(F)F)cc1 | 2.2% |
| COc1ccc(C(=O)O)cc1F | -1.9% |
| O=C(CNC(=O)OCc1ccccc1)Oc1cc2oc(=O)cc(-c3ccccc3)c2cc1Cl | 2.7% |
| CC(=O)[C@@]1(O)CC[C@H]2[C@@H]3C[C@H](C)C4=CC(=O)CC[C@]4(C)[C@H]3CC[C@@]21C | -1.7% |
| FC(F)(F)c1ccc(-c2noc(CN3CCCN(C4CCCCC4)CC3)n2)cc1 | -2% |
| C[C@]12C[C@H](O)[C@H]3[C@@H](CCC4=CC(=O)CC[C@@]43C)[C@@H]1CC[C@@H]2C(=O)CO | 0.1% |
| COc1cc2c(cc1OC)/C(=C/c1ccc(Cl)cc1)C(=O)OC2 | -0.2% |
| COc1cc(CC(=O)NCCc2ccc(S(N)(=O)=O)cc2)cc(OC)c1OC | 4.1% |
| COCCOC(=O)C1=C(C)NC(C)=C(C(=O)OC(C)C)C1c1cccc([N+](=O)[O-])c1 (stereo not given) | -2.2% |
| COc1ccc(C2NCCC3(O)CCCCC23)c(OC)c1OC (stereo not given) | 4.3% |
